Measurements from PubChem BioAssay AID1159580 (chemical genetic matrix, 2015).
Values joined by “and” are separate entries in the source; they are usually repeats but may differ in a detail not shown here. Identical values can stand only once. The campaign covered roughly 5,500 compounds. About 2,000 (36%) were called active. Another 18% or so got no clear call; they are omitted. Cut-off read from the data, not from the text of the source: active = normalized growth mostly below about 0.91 (no sharp cut-off); inconclusive = no clear call, values can overlap the other calls; inactive = mostly above about 0.92. The list shows a part of the results.

Test: chemical genetic growth profiling, strain panel (AID 1159580);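 note: tested at 20 µM; growth read once vehicle control cultures reached saturation at 30 °C; 1 = growth at the plate median or of vehicle wells; lower values mean less growth of the strain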
Conditions: growth OD

Measured: normalized growth

CCn1cc(C(=O)O)c(=O)c2cc3c(cc21)OCO3
inactive: S. cerevisiae deletion strains, locus YJR066W, strain TOR1, stronger effect = lower value 0.991 | S. cerevisiae deletion strains, locus YJR075W, strain HOC1, stronger effect = lower value 1.02 and 0.993 | S. cerevisiae deletion strains, locus YKL009W, strain mrt4, stronger effect = lower value 1.01 | S. cerevisiae deletion strains, locus YKL068W, stronger effect = lower value 0.996 | S. cerevisiae deletion strains, locus YKL085W, strain MDH1 (second series), stronger effect = lower value 0.996 | S. cerevisiae deletion strains, locus YKL085W, strain MDH1, stronger effect = lower value 0.996 | S. cerevisiae deletion strains, locus YKL160W, strain elf1, stronger effect = lower value 0.961 | S. cerevisiae deletion strains, locus YKL190W, strain CNB1, stronger effect = lower value 1.01 | S. cerevisiae deletion strains, locus YKR001C, strain vps1, stronger effect = lower value 1.01 | S. cerevisiae deletion strains, locus YKR026C, strain gcn3, stronger effect = lower value 0.987 | S. cerevisiae deletion strains, locus YKR091W, strain srl3, stronger effect = lower value 0.982 | S. cerevisiae deletion strains, locus YLL001W, strain dnm1, stronger effect = lower value 0.96 | S. cerevisiae deletion strains, locus YLL026W, stronger effect = lower value 0.988 | S. cerevisiae deletion strains, locus YLL041C, strain sdh2, stronger effect = lower value 0.98 | S. cerevisiae deletion strains, locus YLR027C, strain aat2, stronger effect = lower value 0.986 | S. cerevisiae deletion strains, locus YLR039C, strain RIC1, stronger effect = lower value 1.03 | S. cerevisiae deletion strains, locus YLR058C, strain SHM2, stronger effect = lower value 1.01 | S. cerevisiae deletion strains, locus YLR102C, strain apc9, stronger effect = lower value 0.994 | S. cerevisiae deletion strains, locus YLR113W, strain HOG1, stronger effect = lower value 1.07 | S. cerevisiae deletion strains, locus YLR221C, strain rsa3, stronger effect = lower value 0.96 | S. cerevisiae deletion strains, locus YLR258W, strain gsy2, stronger effect = lower value 0.983 | S. cerevisiae deletion strains, locus YLR262C, strain YPT6 (second series), stronger effect = lower value 0.909 | S. cerevisiae deletion strains, locus YLR262C, strain YPT6, stronger effect = lower value 1.04 | S. cerevisiae deletion strains, locus YLR268W, strain sec22, stronger effect = lower value 1 | S. cerevisiae deletion strains, locus YLR320W, strain mms22, stronger effect = lower value 0.956 | S. cerevisiae deletion strains, locus YLR330W, strain CHS5, stronger effect = lower value 1.01 | S. cerevisiae deletion strains, locus YLR342W, strain FKS1 (second series), stronger effect = lower value 0.996 | S. cerevisiae deletion strains, locus YLR342W, strain FKS1, stronger effect = lower value 0.977 | S. cerevisiae deletion strains, locus YLR357W, strain rsc2, stronger effect = lower value 0.944 | S. cerevisiae deletion strains, locus YLR370C, strain arc18, stronger effect = lower value 0.964 | S. cerevisiae deletion strains, locus YLR371W, strain rom2, stronger effect = lower value 0.993 | S. cerevisiae deletion strains, locus YLR384C, strain iki3, stronger effect = lower value 0.959 | S. cerevisiae deletion strains, locus YLR418C, strain cdc73, stronger effect = lower value 1.01 | S. cerevisiae deletion strains, locus YML016C, strain PPZ1, stronger effect = lower value 1.01 | S. cerevisiae deletion strains, locus YML032C, strain rad52, stronger effect = lower value 1 | S. cerevisiae deletion strains, locus YML120C, strain ndi1, stronger effect = lower value 0.97 | S. cerevisiae deletion strains, locus YML124C, strain tub3, stronger effect = lower value 0.997 | S. cerevisiae deletion strains, locus YMR058W, strain fet3, stronger effect = lower value 0.982 | S. cerevisiae deletion strains, locus YMR078C, strain ctf18, stronger effect = lower value 1 | S. cerevisiae deletion strains, locus YMR125W, strain sto1, stronger effect = lower value 0.962 | S. cerevisiae deletion strains, locus YMR129W, stronger effect = lower value 0.989 | S. cerevisiae deletion strains, locus YMR205C, strain PFK2, stronger effect = lower value 0.946 | S. cerevisiae deletion strains, locus YMR223W, strain ubp8, stronger effect = lower value 1 | S. cerevisiae deletion strains, locus YMR231W, strain pep5, stronger effect = lower value 0.978 | S. cerevisiae deletion strains, locus YMR263W, strain SAP30, stronger effect = lower value 0.994 | S. cerevisiae deletion strains, locus YMR307W, strain GAS1, stronger effect = lower value 1.04 | S. cerevisiae deletion strains, locus YNL067W, strain RPL9B, stronger effect = lower value 1.02 | S. cerevisiae deletion strains, locus YNL071W, strain lat1, stronger effect = lower value 0.984 | S. cerevisiae deletion strains, locus YNL128W, strain TEP1, stronger effect = lower value 0.983 | S. cerevisiae deletion strains, locus YNL153C, strain GIM3, stronger effect = lower value 0.997 | S. cerevisiae deletion strains, locus YNL175C, strain NOP13, stronger effect = lower value 0.988 | S. cerevisiae deletion strains, locus YNL183C, strain NPR1, stronger effect = lower value 0.973 | S. cerevisiae deletion strains, locus YNL197C, strain WHI3, stronger effect = lower value 0.984 | S. cerevisiae deletion strains, locus YNL209W, strain ssb2, stronger effect = lower value 0.986 | S. cerevisiae deletion strains, locus YNL224C, strain SQS1, stronger effect = lower value 0.972 | S. cerevisiae deletion strains, locus YNL233W, strain BNI4, stronger effect = lower value 1.02 | S. cerevisiae deletion strains, locus YNL248C, strain rpa49, stronger effect = lower value 0.964 | S. cerevisiae deletion strains, locus YNL250W, strain rad50, stronger effect = lower value 1.01 | S. cerevisiae deletion strains, locus YNL271C, strain bni1, stronger effect = lower value 0.993 | S. cerevisiae deletion strains, locus YNL298W, strain CLA4, stronger effect = lower value 0.997 | S. cerevisiae deletion strains, locus YNL307C, strain MCK1, stronger effect = lower value 0.997 | S. cerevisiae deletion strains, locus YNL322C, strain KRE1 (second series), stronger effect = lower value 0.959 | S. cerevisiae deletion strains, locus YNR049C, strain mso1, stronger effect = lower value 0.974 | S. cerevisiae deletion strains, locus YNR052C, strain pop2, stronger effect = lower value 1 | S. cerevisiae deletion strains, locus YOL006C, strain TOP1, stronger effect = lower value 1.04 | S. cerevisiae deletion strains, locus YOL012C, strain htz1 1.19 | S. cerevisiae deletion strains, locus YOL147C, strain pex11, stronger effect = lower value 0.991 | S. cerevisiae deletion strains, locus YOR001W, strain rrp6, stronger effect = lower value 1.01 | S. cerevisiae deletion strains, locus YOR061W, strain CKA2, stronger effect = lower value 1.02 | S. cerevisiae deletion strains, locus YOR069W, strain VPS5, stronger effect = lower value 1.01 | S. cerevisiae deletion strains, locus YOR070C, strain gyp1, stronger effect = lower value 0.975 | S. cerevisiae deletion strains, locus YOR080W, strain dia2, stronger effect = lower value 0.972 | S. cerevisiae deletion strains, locus YOR083W, strain WHI5 (second series), stronger effect = lower value 0.981 | S. cerevisiae deletion strains, locus YOR083W, strain WHI5, stronger effect = lower value 0.969 | S. cerevisiae deletion strains, locus YOR106W, strain vam3, stronger effect = lower value 0.935 | S. cerevisiae deletion strains, locus YOR136W, strain idh2, stronger effect = lower value 0.997 | S. cerevisiae deletion strains, locus YOR144C, strain elg1, stronger effect = lower value 0.991 | S. cerevisiae deletion strains, locus YOR184W, strain ser1, stronger effect = lower value 0.998 | S. cerevisiae deletion strains, locus YOR231W, strain MKK1, stronger effect = lower value 1.1 | S. cerevisiae deletion strains, locus YOR265W, strain rbl2, stronger effect = lower value 0.973 | S. cerevisiae deletion strains, locus YOR270C, strain vph1, stronger effect = lower value 0.957 | S. cerevisiae deletion strains, locus YOR290C, strain snf2, stronger effect = lower value 0.976 | S. cerevisiae deletion strains, locus YOR316C, strain cot1, stronger effect = lower value 0.997 | S. cerevisiae deletion strains, locus YPL051W, strain arl3, stronger effect = lower value 0.995 | S. cerevisiae deletion strains, locus YPL055C, strain LGE1, stronger effect = lower value 0.985 | S. cerevisiae deletion strains, locus YPL078C, strain atp4, stronger effect = lower value 0.971 | S. cerevisiae deletion strains, locus YPL106C, strain sse1, stronger effect = lower value 0.936 | S. cerevisiae deletion strains, locus YPL240C, strain hsp82, stronger effect = lower value 0.992 | S. cerevisiae deletion strains, locus YPL256C, strain CLN2, stronger effect = lower value 1.09 | S. cerevisiae deletion strains, locus YPR119W, strain clb2, stronger effect = lower value 0.988 | S. cerevisiae deletion strains, locus YPR141C, strain kar3, stronger effect = lower value 0.988 | S. cerevisiae deletion strains, locus YPR163C, strain tif3, stronger effect = lower value 0.987 | S. cerevisiae deletion strains, locus YPR167C, strain met16, stronger effect = lower value 0.985 | S. cerevisiae deletion strains, strain wtn01, stronger effect = lower value 1 | S. cerevisiae strains, strain wild type, stronger effect = lower value 1.02
